# Bioassay records (PubChem)
# RecA intein inh – Mtb RecA intein splicing inhibitors, primary screen, biochemical, fluorescence, HTS; inhibition, % (concentration not given with the values); Protein RecA (Mycobacterium tuberculosis (strain ATCC 25618 / H37Rv)), P9WHJ3; 290,000 compounds, 0.75% hits; cell-free RecA intein splicing; in the data active = inhibition above about 30%;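 note: 0% = vehicle wells and 100% = reference inhibitor control wells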
# CCHF vOTU inh – CCHFV vOTU protease inhibitors, primary screen, biochemical, Pep-AMC substrate, fluorescence; Crimean-Congo hemorrhagic fever virus L polyprotein viral ovarian tumor (vOTU) protease …; inhibition, % at 11.5 µM; 370,000 compounds, 0.55% hits; AID 651958, 2012; note: 0% = vehicle wells with enzyme and 100% = no enzyme wells
# Mtb FBA inh – Mtb FBA enzyme inhibitors, primary screen, biochemical, fluorescence, strain H37Rv; AID 588726, 2011; 360,000 compounds, 2.3% hits; Fructose-bisphosphate aldolase (Mycobacterium tuberculosis (strain ATCC 25618 / H37Rv)), …; inhibition, % at 1 µM; purified M. tuberculosis FBA, fluorescence read-out; in the data active = inhibition above about 27%;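 note: 0% = vehicle and 100% = reference inhibitor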
# GDH-TPI counter – GDH-TPI coupling enzyme inhibitors, primary screen, artefact control for M. tuberculosis FBA inhibitor project, biochemical, absorbance, full deck; 360,000 compounds, 1.2% hits; GDH-TPI coupled enzyme counterscreen, NADH absorbance; AID 588335, 2011; inhibition, % at 4.8 µM;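 note: 0% = DMSO wells and 100% = wells lacking the enzyme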
# * marks the source's active call; other numbers are inactive results; nt = not tested or not shown; + = active, no number. Hits are enriched below; roughly 4.2% of the tested compounds scored in any of these assays. Cut-off read from the data, not from the text of the source, unless noted: active = inhibition above about 30%; inactive = the rest.
SMILES,RecA intein inh,CCHF vOTU inh,Mtb FBA inh,GDH-TPI counter
COCc1cc(C)nc(Nc2ccccc2OC)c1C#N,1.3,16.7,2.8,14.4
CCOc1ccc(Oc2c(Cl)c(Br)nn(Cc3cccc4ccccc34)c2=O)cc1,nt,11.5,nt,nt
O=C(OCCN1CCN(C2=NS(=O)(=O)c3ccccc32)CC1)c1ccccc1F,-0.1,-0.1,2.3,8.2
COc1ccc(-c2cc3nc(CCl)[nH]c(=O)c3s2)cc1,9.7,-144.7,160.4*,19.2
Cc1cc(N/N=C/c2ccccc2)nc(N2CCOCC2)n1,-0.6,-6.6,-1.0,25.8
COc1ccc(-c2cc(C(=O)N3CCOCC3)c3cc(C)ccc3n2)cc1,1.0,-154.1,157.3*,14.5
CCC(CC)C1C(C#N)=C(N)Oc2n[nH]c(C)c21 (centres undefined),-6.9,-9.9,1.0,-3.8
COC(=O)c1ccc(OC(=O)c2cccs2)cc1,26.0,11.6,-0.5,-4.3
CC1CN(C(=O)c2cc3c(=O)n4ccccc4nc3n2C)CC(C)O1 (centres undefined),-234.9,-386.4,+,25.9
O=C(N/N=C/c1ccc[nH]1)c1ccc(Cl)cc1,3.9,8.1,-1.2,39.0*
O=C(CCS(=O)(=O)c1ccccc1)Nc1cccc(-c2nc3ccccc3s2)c1,0.2,8.0,0.4,-0.9
Cn1cnc([N+](=O)[O-])c1Oc1cccc2ccccc12,36.2*,-11.6,-0.1,13.5
O=C(O)c1sc2cc(C(F)(F)F)cnc2c1-c1ccccn1,0.7,17.0,146.2*,11.7
CCn1c(C)cc(/C=C2\NC(=O)N(CC(=O)Nc3cccc(C)c3)C2=O)c1C,-1.4,27.8,4.3,15.9
COc1ccc(CC2S/C(=N/N=C/c3ccccc3O)NC2=O)cc1 (centres undefined),-7.9,7.9,-0.4,36.7*
N#CCCN(NC1=NS(=O)(=O)c2ccccc21)C(=O)c1ccccc1Br,-2.2,nt,-1.3,4.4
Cc1ccc(C2CC(c3cccs3)=NN2C(=O)CSC2=NCCS2)cc1 (centres undefined),56.8*,4.5,16.1,14.2
C[C@H](NC(=O)[C@H](Cc1ccccc1)NC(=O)c1cc2cc(Cl)ccc2n1C)C(=O)O,1.1,-4.6,6.8,0.0
O=C(O)c1cc(-c2cccc(Cl)c2)nc2nc(N3CCCCC3)sc12,-8.6,-224.5,+,18.3
COc1ccc(OCC(=O)Nc2ccc3c(c2)nc(CCN2CCN(C)CC2)n3C)cc1,1.2,7.0,4.6,-3.1
CC1(C)COC(c2ccc3c(c2)OCO3)OC1,nt,2.9,0.1,6.1
CCCN(CCC)CCNC(=O)CCC(=O)Nc1ccc2nc(N3CCOCC3)cc(C)c2c1,-0.9,-207.1,127.4*,9.7
CCN1C[C@@H]2[C@@H]3C(=O)N(Cc4ccccc4)C(=O)[C@@H]3[C@](C)(C1=O)N2C(=O)c1ccc(Cl)cc1,nt,2.3,2.1,-6.0
CN1CCN(S(=O)(=O)c2cccc(C(=O)Nc3ccc(Br)cc3Br)c2)CC1,5.4,13.1,-1.5,4.1
Cc1ccc(S(=O)(=O)CCC(=O)NCc2ccccc2F)cc1,-1.4,10.1,-1.0,-3.6
SMILES,RecA intein inh,CCHF vOTU inh,Mtb FBA inh,GDH-TPI counter
Cc1ccc(SC/C(O)=C(\C#N)c2nc3ccccc3s2)cc1,1.2,10.9,-1.3,32.4*
CCCN1CCC2(CC1)C(C#N)=C(N)Oc1c2sc2nc(C)cc(C)c12,-2.7,0.1,-0.8,4.1
CCOc1ccc(Br)cc1S(=O)(=O)Nc1cccnc1,-1.8,5.9,-2.5,-2.3
C/C(=N\NC(=O)Cn1ccc(C(F)(F)F)n1)c1ccc(N2CCOCC2)cc1,0.1,-4.1,-2.4,8.6
COCCNc1cc(C)nc2c(-c3ccccc3OC)c(C)nn12,1.1,7.3,5.6,13.7
COc1cc(/C=C2\SC(=O)NC2=O)ccc1OCC(=O)N1CCOCC1,nt,15.0,2.3,36.8*
COc1cccc(-c2nn(C)c3sc(C(=O)NCc4ccco4)cc23)c1,2.7,6.5,47.7*,16.5
Cc1cc(=O)c2cc(C(=O)c3ccccc3)ccc2[nH]1,-2.9,-1.6,1.3,8.1
COc1ccc(NC(=O)c2ccc(-c3ccc(C(C)=O)cc3)o2)cn1,nt,-21.2,19.2,31.8*
CN(NC1OC(=O)c2ccccc21)c1ccc(Cl)cc1[N+](=O)[O-] (centres undefined),0.1,6.8,-3.1,38.8*
CN(C)c1ccc(/C=N/Nc2cccc(C(=O)O)c2)cc1,-4.9,26.9,1.5,36.8*
N#C/C(=C(/O)CSc1ccccc1C(=O)O)c1nc2ccccc2s1,-5.9,13.5,-3.9,73.4*
O=C(Nc1ccc(-c2nc3ccccc3o2)c(O)c1)c1cc(-n2cnnc2)ccc1Cl,nt,-48.6,13.1,42.5*
Cc1cc(OCC(=O)N2CCN(c3ccccc3)CC2)c2c(C)c(C)c(=O)oc2c1,0.1,8.1,0.2,4.3
